Experimental data as given in PubChem BioAssay (NCATS).
Records with an inconclusive call do not appear. A number with no mark means an inactive call. Activity calls are given as the source filed them. Calls follow the shape of the dose curve; as a rule, active = well fitted inhibition curve with a large enough effect; inconclusive = small, poorly fitted or top-dose-only effect; inactive = flat fitted curve, though single readings scatter.

These molecules were tested on TAB113 (assay: qHTS profiling for inhibitors of Plasmodium falciparum proliferation (AID 504749; also: nearly all actives have a fitted effect of over 60% in size;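 as to activity, negative = inhibition: 0% = DMSO vehicle and full inhibition = artemisinin control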)). Conditions: P. falciparum in erythrocytes, SYBR Green DNA, 72 h; series mostly up to 28.7 µM; activity, negative = inhibition: at the top concentration.
Summary of the method: (§1)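 SYBR Green fluorescence (ex 485 nm, em 535 nm) reports parasite DNA after 72 h compound exposure of infected red cells at 0.3% parasitemia, 2.5% hematocrit; signal normalized to 0.29 uM artemisinin and vehicle wells.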
Potency is read from the fitted curve at half-maximal effect.

Question: With CC(=O)Oc1ccc(C)cc1 as the molecule, how does the “activity, negative = inhibition” value read?
Answer: 6.99%

Question: For CC(C)(C)NC[C@H](O)COc1nsnc1N1CCOCC1, which Potency is on record?
Answer: 6.31 µM (active)

Question: How did the “activity, negative = inhibition” value turn out when Cc1ncc(CO)c(C=O)c1O was run?
Answer: 6.65%

Question: COc1cc(C)nc(-n2nc(C)cc2OC)n1 was tested. Which “activity, negative = inhibition” value did it give?
Answer: 3.46% [at 12.8 µM]

Question: For O=C1C(O)=C(O)C(=O)C(O)=C1O, which “activity, negative = inhibition” value is on record?
Answer: 8.11%

Question: How did the “activity, negative = inhibition” value turn out when CCCCCCCCCCCCSCCOCCO was run?
Answer: 0.763%

Question: Which “activity, negative = inhibition” value does the source give for OC[C@H]1O[C@@H]2O[C@H]3[C@H](O)[C@@H](O)[C@@H](O[C@H]4[C@H](O)[C@@H](O)[C@@H](O[C@H]5[C@H](O)[C@@H](O)[C@@H](O[C@H]6[C@H](O)[C@@H](O)[C@@H](O[C@H]7[C@H](O)[C@@H](O)[C@@H](O[C@H]8[C@H](O)[C@@H](O)[C@@H](O[C@H]1[C@H](O)[C@H]2O)O[C@@H]8CO)O[C@@H]7CO)O[C@@H]6CO)O[C@@H]5CO)O[C@@H]4CO)O[C@@H]3CO here?
Answer: 18.9%

Question: C#C[C@]1(OC(C)=O)CC[C@H]2[C@@H]3CCC4=C/C(=N/O)CC[C@@H]4[C@H]3CC[C@@]21CC was tested. Which “activity, negative = inhibition” value did it give?
Answer: -1.93%

Question: With CCOC(=O)c1c(N)sc2c1CCN(Cc1ccccc1)C2 as the molecule, how does the Potency read?
Answer: 11.2 µM (active)

Question: For CCCCCCCC/C=C\CCCCCCCCN, which “activity, negative = inhibition” value is on record?
Answer: 4.12%

Question: With N#CCC(=O)NN as the molecule, how does the “activity, negative = inhibition” value read?
Answer: 15.3%

Question: Which “activity, negative = inhibition” value does the source give for C#C[C@]1(O)CC[C@H]2[C@@H]3CCC4=CC(=O)CC[C@@H]4[C@H]3CC[C@@]21CC here?
Answer: -2.02%

Question: For O=C(c1ccc(F)cc1)C1CCN(CCn2c(=S)[nH]c3ccccc3c2=O)CC1, which Potency is on record?
Answer: 3.98 µM (active)

Question: How did the “activity, negative = inhibition” value turn out when CC(=O)N[C@@H](CCC(=O)O)C(=O)O was run?
Answer: -4.86%

Question: With CCCc1ncc(C[n+]2ccccc2C)c(N)n1 as the molecule, how does the “activity, negative = inhibition” value read?
Answer: 2.07% [at 12.8 µM]

Question: Which Potency does the source give for CCN(CC)CCOC(=O)C1(c2ccccc2)CCCC1 here?
Answer: 0.005 µM (active)

Question: How did the “activity, negative = inhibition” value turn out when Cc1cccc(C)c1NC(=O)CN1CCCCCC1 was run?
Answer: 0.107%

Question: For Nc1ccc(S(=O)(=O)NCc2ccccc2)cc1, which “activity, negative = inhibition” value is on record?
Answer: 16%

Question: Which Potency does the source give for CCN(CC)CCOc1ccc2c(c1)C(=O)c1cc(OCCN(CC)CC)ccc1-2 here?
Answer: 11.2 µM (active)

Question: Which “activity, negative = inhibition” value does the source give for CCc1oc2ccccc2c1C(=O)c1cc(I)c(O)c(I)c1 here?
Answer: -18.1%

Question: How did the Potency turn out when CCCCCN=C(N)N/N=C/c1c[nH]c2ccc(OC)cc12 was run?
Answer: 10 µM (active)

Question: With O=C(O)CCNC(=O)c1ccccc1 as the molecule, how does the “activity, negative = inhibition” value read?
Answer: -0.0876%

Question: With CCCCC(CC)COC(=O)/C=C/c1ccc(OC)cc1 (configuration not stated) as the molecule, how does the “activity, negative = inhibition” value read?
Answer: 4.27%

Question: With COc1cc(NS(=O)(=O)c2ccc(N)cc2)ncn1 as the molecule, how does the “activity, negative = inhibition” value read?
Answer: 4.08% [at 12.8 µM]

Question: Which Potency does the source give for Cc1ccc2c(Br)cc(Br)c(O)c2n1 here?
Answer: 12.6 µM (active)

Question: With C=C[C@@]1(C)CC(=O)[C@]2(O)[C@@]3(C)[C@@H](O)CCC(C)(C)[C@@H]3[C@H](O)[C@H](OC(C)=O)[C@@]2(C)O1 as the molecule, how does the “activity, negative = inhibition” value read?
Answer: -15.3%

Each molecule was assayed on TAB165 in the same assay as above. Conditions: P. falciparum in erythrocytes, SYBR Green DNA, 72 h; series mostly up to 28.7 µM; activity, negative = inhibition: at the top concentration.
Summary of the method: as §1

Question: How did the “activity, negative = inhibition” value turn out when CC(=O)Oc1ccc(C)cc1 was run?
Answer: -1.73%

Question: How did the Potency turn out when CC(C)(C)NC[C@H](O)COc1nsnc1N1CCOCC1 was run?
Answer: 5.01 µM (active)

Question: With Cc1ncc(CO)c(C=O)c1O as the molecule, how does the “activity, negative = inhibition” value read?
Answer: 5.17%

Question: How did the “activity, negative = inhibition” value turn out when COc1cc(C)nc(-n2nc(C)cc2OC)n1 was run?
Answer: -0.422% [at 12.8 µM]

Question: How did the “activity, negative = inhibition” value turn out when O=C1C(O)=C(O)C(=O)C(O)=C1O was run?
Answer: 5.86%

Question: For CCCCCCCCCCCCSCCOCCO, which “activity, negative = inhibition” value is on record?
Answer: 3.71%

Question: How did the “activity, negative = inhibition” value turn out when OC[C@H]1O[C@@H]2O[C@H]3[C@H](O)[C@@H](O)[C@@H](O[C@H]4[C@H](O)[C@@H](O)[C@@H](O[C@H]5[C@H](O)[C@@H](O)[C@@H](O[C@H]6[C@H](O)[C@@H](O)[C@@H](O[C@H]7[C@H](O)[C@@H](O)[C@@H](O[C@H]8[C@H](O)[C@@H](O)[C@@H](O[C@H]1[C@H](O)[C@H]2O)O[C@@H]8CO)O[C@@H]7CO)O[C@@H]6CO)O[C@@H]5CO)O[C@@H]4CO)O[C@@H]3CO was run?
Answer: 3.11%

Question: For C#C[C@]1(OC(C)=O)CC[C@H]2[C@@H]3CCC4=C/C(=N/O)CC[C@@H]4[C@H]3CC[C@@]21CC, which “activity, negative = inhibition” value is on record?
Answer: -6.58%

Question: With CCOC(=O)c1c(N)sc2c1CCN(Cc1ccccc1)C2 as the molecule, how does the Potency read?
Answer: 5.01 µM (active)

Question: CCCCCCCC/C=C\CCCCCCCCN was tested. Which “activity, negative = inhibition” value did it give?
Answer: 16.1%

Question: With N#CCC(=O)NN as the molecule, how does the “activity, negative = inhibition” value read?
Answer: 3.51%

Question: With C#C[C@]1(O)CC[C@H]2[C@@H]3CCC4=CC(=O)CC[C@@H]4[C@H]3CC[C@@]21CC as the molecule, how does the “activity, negative = inhibition” value read?
Answer: -0.14%

Question: For O=C(c1ccc(F)cc1)C1CCN(CCn2c(=S)[nH]c3ccccc3c2=O)CC1, which Potency is on record?
Answer: 5.01 µM (active)

Question: Which “activity, negative = inhibition” value does the source give for CC(=O)N[C@@H](CCC(=O)O)C(=O)O here?
Answer: 4.88%

Question: How did the “activity, negative = inhibition” value turn out when CCCc1ncc(C[n+]2ccccc2C)c(N)n1 was run?
Answer: 2.06% [at 12.8 µM]

Question: Which “activity, negative = inhibition” value does the source give for CCN(CC)CCOC(=O)C1(c2ccccc2)CCCC1 here?
Answer: -74.7%

Question: With Cc1cccc(C)c1NC(=O)CN1CCCCCC1 as the molecule, how does the “activity, negative = inhibition” value read?
Answer: -4.06%

Question: For Nc1ccc(S(=O)(=O)NCc2ccccc2)cc1, which “activity, negative = inhibition” value is on record?
Answer: 7.84%

Question: CN1CCc2cccc3c2[C@H]1Cc1ccc(O)c(O)c1-3 was tested. Which Potency did it give?
Answer: 7.08 µM (active)

Question: CCc1oc2ccccc2c1C(=O)c1cc(I)c(O)c(I)c1 was tested. Which “activity, negative = inhibition” value did it give?
Answer: 0.185%

Question: Which Potency does the source give for CCCCCN=C(N)N/N=C/c1c[nH]c2ccc(OC)cc12 here?
Answer: 3.55 µM (active)

Question: How did the “activity, negative = inhibition” value turn out when O=C(O)CCNC(=O)c1ccccc1 was run?
Answer: 19.4%

Question: CCCCC(CC)COC(=O)/C=C/c1ccc(OC)cc1 (configuration not stated) was tested. Which “activity, negative = inhibition” value did it give?
Answer: 1.45%

Question: COc1cc(NS(=O)(=O)c2ccc(N)cc2)ncn1 was tested. Which “activity, negative = inhibition” value did it give?
Answer: 9.03% [at 12.8 µM]

Question: How did the Potency turn out when Cc1ccc2c(Br)cc(Br)c(O)c2n1 was run?
Answer: 6.31 µM (active)

Question: For C=C[C@@]1(C)CC(=O)[C@]2(O)[C@@]3(C)[C@@H](O)CCC(C)(C)[C@@H]3[C@H](O)[C@H](OC(C)=O)[C@@]2(C)O1, which “activity, negative = inhibition” value is on record?
Answer: -4.53%
